Measured values as given in PubChem BioAssay (NCI).
About 83,000 compounds went through this panel and 20% of them were active in at least one assay; those are over-represented in the sample as a whole.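 Activity criterion: percent growth below 10, measured after cells in 96-well plates were exposed to a single compound concentration for 48 hours.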 A number with no mark means an inactive call. Active and inactive are the calls of the source.

tested on: TK-10 renal; assay: NCI-60 one-dose screen, 48 h (100 = growth as untreated, 0 = no growth, -100 = all killed); details: 10 µM unless noted
Description: Growth inhibition of the TK-10 human tumor cell line is measured as a screen for anti-cancer activity. Cells are grown in 96 well plates and exposed to the test compound for 48 hours. Compounds are tested at a single concentration, which is 10^-5 M for most compounds. The reported endpoint is percent growth (GI% or GIPRCNT), where numbers from 0 - 100% represent growth inhibition, and numbers from -100% - 0 represent cell death. For example, a value of 40 represents 60% growth inhibition. A value of 0 means no net growth occurred over the course of the experiment. A value of -40 indicates 40% of cells at the beginning of the experiment died by the end of the experiment. A value of -100 means all cells are dead at the end of the experiment.
NCI-60 Human Tumor Cell Lines Screen was performed using the standard one-dose NCI protocol, which is described in more detail at https://dtp.cancer.gov/discovery_development/nci-60/default.htm.
Compounds with GIPRCNT values below 10 were considered active. Activity score was based on GIPRCNT using the following formula: […]
Score is 0 for GIPRCNT values of 100 or above, 50 for GIPRCNT values of 0, and 100 for GIPRCNT values of -100.

| SMILES | growth |
| --- | --- |
| CCCCCCCCCCCCc1ccc([N+](CC)(CC)CC)cc1 | 67.1% |
| N=c1c2c(=O)n3c(nc2nc2sc4ccc(Cl)cc4n12)-c1ccccc1Sc1ccccc1-3 | 47% |
| COc1cc2cc3cc4cc(OC)c(OC)cc4c(C)[n+]3cc2cc1OC (tested in a mixture with another compound) | 117% |
| CNCCCNCCCCNCCCN1C(=O)c2ccc3c4c(ccc(c24)C1=O)C(=O)N(CCCNCc1ccccc1OC)C3=O | 41.9% |
| COc1cc(-c2nn(-c3ccc(NC(=O)Nc4ccc(Cl)c(Cl)c4)cc3)cc2-c2ccncc2)ccc1Cl | -12.6% (active) |
| O=C(Nc1ccc(-n2cc(-c3ccncc3)c(-c3ccc(Cl)c(O)c3)n2)cc1)c1cc(Cl)cc(Cl)c1 | 61.3% |
| O=C(NCCNCCO)c1cc([N+](=O)[O-])cc([N+](=O)[O-])c1O | 101% |
| NC(=O)CC(NC(=O)COc1ccc(Cl)cc1Cl)C(=O)O (stereo not given) | 103% |
| COc1ccc(Cn2cc3c(c2-c2ccccc2)CCc2cnoc2-3)cc1OC | 70.4% |
| CC(=O)/C(=C/c1ccc(-c2ccccc2)cc1)C(=O)c1ccccc1 | 103% |
| Cc1cc(CSc2ccc(Cl)cc2)ccc1N | 101% |
| CCOC(=O)CSSCC(=O)OCC | 103% |
| COC(=O)/C=C1/CCCCC1(C)C(=O)OC (stereo not given) | 104% |
| CCCCCCN(CCCCCC)CCC(=O)Nc1ccc(S(=O)(=O)c2ccc(NC(=O)CCN(CCCCCC)CCCCCC)cc2)cc1 | 109% |
| O=c1c2c(c3ccccc3n1-c1ccccc1)NC(=S)NC2c1ccccc1 (stereo not given) | 226% |
| CCOc1ccc2nc3ccc(Cl)cc3nc2c1 | 95.1% |
| N#Cc1c2ncccc2c2nnc3cc(Cl)c(Cl)cc3n12 | 67.7% |
| CCOC(=O)c1c(C)oc2ncnc(Nc3ccc(C(=O)NCCc4ccccc4)cc3)c12 | 102% |
| COc1cc(Cn2ccc3c2-c2oncc2CC3)cc(OC)c1 | 61.7% |
| C=C(NC(=O)[C@H](C(C)C)N(C)c1cccc2[nH]ccc12)C(=O)OC | 94.2% |

| SMILES | growth |
| --- | --- |
| Clc1ccc(I)c2ccccc12 | 92.6% |
| CCCCCCCCCCCCOC(=O)/C=C\C(=O)NC(N)=O | 86.9% |
| COc1ccc(C2=NN(C(=O)c3cc(-c4ccc(C)cc4)nc4ccccc34)C(c3cc(-c4ccccc4)nn3-c3ccccc3)C2)cc1 (stereo not given) | 113% |
| CCCCCCCCCCCCCCCCCC1=NCCN1CCNC(C)=O | 103% |
| NC(N)=Nc1ccc(/C=C2\C=Cc3ccccc32)cc1 | 78.1% |
| COc1cc(/C(=C2/O[C@@H]([C@H]3COC(C)(C)O3)[C@H]3OC(C)(C)O[C@@H]23)c2ccc3c(c2)OCO3)cc(OC)c1OC | 70.7% |
| CCCCCCCCCCCCCCCCCCOP(=O)(O)O | 107% |
| CC(O)c1cc[cH-]c1.[Fe+2].c1cc[cH-]c1 (stereo not given) | 96% |
| Nc1ccc(S(=O)(=O)c2ccc(NO)cc2)cc1 | 131% |
| C/C(=C\c1ccc2ccccc2c1)[N+](=O)[O-] | -47% (active) |
| CC(=O)Nc1nc(C)c(C(=O)NNC(=O)Nc2ccccc2)s1 | 159% |
| Oc1ccccc1/C=N/N=C/c1c(O)ccc2ccccc12 | 101% |
| COc1ccc(OC)c(Cn2cc3c(c2)-c2oncc2CC3)c1 | 68.9% |
| O=CN/N=C/c1ccc(Cl)c([N+](=O)[O-])c1 | 8.5% (active) |
| C#CCCCCCCC[C@@H]1OC(=O)[C@H]([C@@H](C)CC)NC(=O)[C@H]([C@@H](C)CC)NC(=O)CC(=O)[C@@H]1C | 117% |
| CCCCCCNC(=O)Oc1ccc(/C(=C(/C)Cc2ccc(OC)cc2)c2ccc(OCCN(C)C)cc2)cc1 | 71.5% |
| Oc1ccc(N=Nc2ccc(N=Nc3ccccc3)cc2)cc1 | 48.5% |
| CCOC(=O)CCCCCCCCC(=O)OCC | 104% |
| CCC(C)C1NC(=O)C(CC(C)C)NC(=O)C(C)NC(=O)C(C(C)C)NC(=O)C(CCCCN)NC(=O)C(CC(C)C)NC(=O)C(C(C)C)NC(=O)[C@H](C)NC(=O)C(C(C)CC)NC(=O)C(CCCN=C(N)N)NC(=O)C(CCCCN)NC(=O)C(CCCN=C(N)N)NC(=O)C(CCCCN)NC(=O)C([C@H](C)CC)NC(=O)C(CCCCN)NC1=O (stereo not given in full) | 20.2% |
| O=C1c2ccccc2CCc2ccccc21 | 99.3% |
